Compound activity from PubChem BioAssay.
This is a sample that favours compounds with a hit; in the whole collection about 2.3% have one here.
Bcl-xL primary: inhibitors of human Bcl-xL | GST-Bcl-xL / FITC-Bim BH3 peptide fluorescence polarization | inhibition, % at 10.9 µM | AID 2129 | Q07817 | 320,000 compounds, 0.7% hits;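 active = inhibition above the mean of all tested compounds plus 3 SD, cutoff set per campaign, cut at about 30% in these data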;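 also: 0% = DMSO wells and 100% = unlabeled Bim-BH3 peptide competitor; inhibitors lower millipolarization by displacing the labeled peptide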
MCL1 BIM primary: disrupts human MCL1 binding to BIM-BH3 peptide. GST-MCL1 / FITC-Bim-BH3 fluorescence polarization. inhibition, % at 10.9 µM. 320,000 compounds, 0.68% hits. AID 2057;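 active = inhibition above the mean inhibition of all tested compounds plus 3 SD, set per campaign, cut at about 40% in these data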;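 also: 0% = DMSO wells and 100% = unlabeled Bim-BH3 peptide control; higher means more loss of mP so more displacement of Bim peptide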
Mcl1-Noxa inh: disrupts binding of human Mcl-1 to Noxa peptide. inhibition, % at 21.7 µM. AID 1022. TR-FRET Mcl-1/Noxa peptide binding, 2 h. Q07820. 220,000 compounds, 1.5% hits;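 active = compounds that cut the protein-peptide binding signal by more than 50% relative to plate controls in a single-dose test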;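 also: His-tagged Mcl-1 with rhodamine Noxa BH3 peptide and terbium anti-His antibody; 0% = Mcl-1 plus Noxa peptide wells and 100% = peptide-only wells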
GLD-1 RNA inh: GLD-1-TGE RNA interaction inhibition (C. elegans); AID 2280; purified GLD-1 + fluorescein TGE RNA, fluorescence polarization; inhibition, % at 5.96 µM; Q17339; 320,000 compounds, 0.44% hits;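 active = percent inhibition above a per-plate cutoff, the plate mean of test compounds plus 3 SD, cut at about 30% in these data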;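 also: 0% = DMSO wells with GLD-1 and probe and 100% = wells lacking GLD-1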
Target sequence (Q17339 whole entry, looked up): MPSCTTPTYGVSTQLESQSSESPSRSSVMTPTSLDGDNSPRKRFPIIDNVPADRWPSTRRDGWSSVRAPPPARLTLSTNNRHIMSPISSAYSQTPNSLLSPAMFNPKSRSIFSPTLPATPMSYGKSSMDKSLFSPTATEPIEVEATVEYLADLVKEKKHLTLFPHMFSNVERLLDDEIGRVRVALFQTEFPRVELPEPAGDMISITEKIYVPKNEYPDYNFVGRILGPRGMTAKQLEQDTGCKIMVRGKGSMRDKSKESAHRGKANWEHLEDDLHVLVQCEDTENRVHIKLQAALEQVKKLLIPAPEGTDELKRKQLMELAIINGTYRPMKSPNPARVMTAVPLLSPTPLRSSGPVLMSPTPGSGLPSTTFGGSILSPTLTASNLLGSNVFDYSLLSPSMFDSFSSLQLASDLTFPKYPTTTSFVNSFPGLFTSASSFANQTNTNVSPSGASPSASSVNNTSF
Bim-Mcl-1: disrupts Bim peptide binding to human Mcl-1; Q07820; Bead-based flow cytometry, Bim peptide-Mcl-1 binding; inhibition, % at 10 µM; 190,000 compounds, 0.1% hits; AID 1009; in the data active = inhibition above about 40%;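 also: 0% = no compound tracer wells and 100% = peptide blocker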
Mcl1-Bid inh: disrupts binding of human Mcl-1 to Bid peptide; TR-FRET Mcl-1/Bid-Dy647 peptide binding, 1536-well; inhibition, % at 21.7 µM; Q07820; 220,000 compounds, 0.97% hits; AID 1021;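 active = compounds that cut the binding signal by more than half at the single screening dose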;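 also: His-tagged Mcl-1 with europium anti-His antibody binding Bid BH3 peptide; 0% = Mcl-1 plus peptide wells and 100% = peptide-only wells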
GLD-1 TGE cf: GLD-1 TGE RNA interaction inhibition, confirmation | GLD-1/FL-TGE RNA fluorescence polarization, biochemical | 550 compounds, 10% hits | AID 2459 | shares compounds with GLD-1 RNA inh | inhibition, % at 5.96 µM;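 active = average inhibition across triplicates above the hit cutoff set in the primary screen, cut at about 32% in these data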;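 also: 0% = GLD-1 with RNA probe and DMSO and 100% = wells lacking GLD-1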
An asterisk follows results filed as active; . = no result given.

SMILES	Bcl-xL primary	MCL1 BIM primary	Mcl1-Noxa inh	GLD-1 RNA inh	Bim-Mcl-1	Mcl1-Bid inh	GLD-1 TGE cf
O=C(CCc1ccccc1)NCc1ccccc1	3	-4	-5	-10	-7	-19	.
CC(=O)N1CCN(C2=Nc3cccc4cccc2c34)CC1	37*	36	18	43*	-2	-15	38*
CN(Cc1ccccc1)Cc1nc2scc(-c3ccccc3)c2c(=O)[nH]1	-3	0	15	-5	-4	-7	.
CCC1(c2ccccc2)NC(=O)N(CC(=O)N(CC(=O)Nc2ccccc2C(F)(F)F)Cc2ccco2)C1=O (centres undefined)	-7	-10	.	9	.	.	.
Cc1ccc(-c2cc(C(=O)N3CC(C)CC(C)C3)c3ccccc3n2)o1 (centres undefined)	21	24	.	6	.	.	.
N=c1oc2cc(O)ccc2cc1C(=O)Nc1ccccn1	9	-7	13	7	0	-20	.
COc1cc(OC)cc(C(=O)NCc2ccc3c(c2)cc(C)n3C)c1	30*	35	20	52*	-2	-47	7
Cc1cc2cc(CNC(=O)c3ccco3)ccc2n1C	38*	41*	8	34*	.	-115	3
Cc1ccc(-c2cn3cccnc3n2)cc1NC(=O)c1cccs1	4	3	19	31*	-2	-32	-4
O=S(=O)(/N=C(/Nc1ccccc1)c1ccccc1O)c1ccccc1	0	1	6	-1	-1	-33	.
C=CCNc1nc(C(=O)OCC(=O)N(Cc2ccccc2)C(C)C)cs1	2	-1	.	-4	.	.	.
CCN(c1ccccc1)S(=O)(=O)c1ccc(C(=O)NCC2(N(C)C)CCCCC2)cc1	0	0	.	-1	.	.	.
Nc1cccc2c1C(=O)N(CC(=O)NC13CC4CC(CC(C4)C1)C3)C2=O	32*	32	22	37*	-2	-23	29
O=c1oc2cc(O)ccc2cc1S(=O)(=O)c1ccccc1	27	30	.	40*	.	.	12
CCCCC1=CC2=C(c3ccco3)C(=O)C(C)(OC(=O)c3ccc(OC)cc3)C(=O)C2=CN1C(CO)CO (centres undefined)	25	25	14	34*	.	-123	15
O=C(OCC(=O)N1CCN(C(=O)c2ccco2)CC1)c1sc2cc(F)ccc2c1Cl	60*	38	24	36*	-4	-3	-5
O=C(Nc1cccc(C(F)(F)F)c1)c1cc2ncc(Br)cn2n1	4	1	22	2	1	-22	.
COc1ccc(CN2CCN(S(=O)(=O)c3ccc(F)cc3)CC2)cc1OC	0	5	13	4	-1	35	.
CCN1C/C(=C/c2cccs2)c2nc3ccccc3c(C(=O)O)c2C1	32*	35	44	35*	.	30	34*
CCOC(=O)CSc1nnc(Cc2cc(=O)[nH]c(=O)[nH]2)n1-c1ccc(Cl)cc1	21	26	21	38*	0	-14	7
Cc1cc([N+](=O)[O-])cc2c1NC(c1ccccn1)C1CC=CC21 (centres undefined)	11	19	41	-4	3	-9	.
COc1ccccc1/C=C1\CCCC2=C1Nc1nnnn1C2c1ccccc1OC (centres undefined)	4	1	20	6	-2	-12	.
Cc1cccc(S(=O)(=O)C(C#N)c2nc3ccccc3nc2N2CCOCC2)c1 (centres undefined)	32*	27	25	41*	-3	24	-2
CCOC(=O)NC(=O)C(/C=N/c1sccc1C(=O)OC)=C(\C)O	17	9	-16	46*	0	-26	3
Cc1ccc(S(=O)(=O)N(C)c2ccc(C(=O)Nc3cccnc3)cc2)cc1	-4	0	.	4	.	.	.
SMILES	Bcl-xL primary	MCL1 BIM primary	Mcl1-Noxa inh	GLD-1 RNA inh	Bim-Mcl-1	Mcl1-Bid inh	GLD-1 TGE cf
CC(C(=O)NCC1CCCO1)n1cc([N+](=O)[O-])cn1 (centres undefined)	5	0	16	-1	-3	-14	.
Nc1nnnn1/N=C/c1cc(Cl)ccc1O	23	26	.	38*	.	.	46*
Cc1ccc(CS(=O)(=O)Cc2ccc(C(=O)NC3CC3)o2)cc1	4	5	.	33*	.	.	-8
O=C(Nc1cccc2c1C(=O)NC2=O)c1ccc(S(=O)(=O)N2CCCC2)cc1	31*	27	.	36*	-4	.	19
CCOc1cccc(=O)c2c(C)n(C)c(C)c12	26	28	28	40*	0	-78	-4
N#CC1=C2N=C(N)c3ccccc3N2C2=C(C(=O)CCC2)C1c1cccc(Cl)c1 (centres undefined)	21	16	-6	48*	-4	-3	-1
CN1c2ccccc2Oc2nnc(Cl)cc21	-4	-11	9	0	0	-19	.
CCOC(=O)N1CCN(C2=Nc3cccc4cccc2c34)CC1	39*	39	5	49*	0	-8	30
Cc1cc(C)cc(-n2ncc3c2CCCC3NC(=O)CCCn2cncn2)c1 (centres undefined)	4	0	.	1	.	.	.
C/C(CC(=O)Nc1cc(C)ccn1)=N\NC(=O)c1cccc(C)c1O	5	11	.	-1	.	.	.
CCCN(C(=O)CSc1nc2ccccc2n1CC)C1CCS(=O)(=O)C1 (centres undefined)	0	-2	.	-3	.	.	.
CCOC(=O)[C@H]1[C@H]2COc3ccc(OC)cc3[C@@H]2N2C(=O)CN(Cc3ccc(Cl)cc3)C(=O)[C@@]12C	16	8	.	38*	.	.	13
CSC1=NC(C)(C)CC2(C)Nc3ccccc3N12 (centres undefined)	15	6	-3	47*	-1	-89	0
COc1ccc(NC(=O)C2CCCN2S(=O)(=O)c2ccc3c(c2)CC(C)N3C(C)=O)cc1OC (centres undefined)	0	6	.	8	.	.	.
COc1cc(O)cc2cc3c(c(O)c12)C(=O)CC(C)(O)O3 (centres undefined)	38*	43*	50	34*	.	-111	49*
COc1c(N2CCNC(C)C2)c(F)cc2c(=O)c(C(=O)O)cn(C3CC3)c12 (centres undefined)	3	5	.	4	.	.	.
Fc1ccc(NC(=S)NCCN2CCOCC2)c(F)c1F	2	4	-2	-1	-4	-21	.
CCOC(=O)N1CCN(C(=O)c2c[nH]c3ccc(S(=O)(=O)N(C)c4ccc(OCC)cc4)cc3c2=O)CC1	-1	0	.	-2	.	.	.
CN(CC(=O)Nc1n[nH]c(=S)s1)S(=O)(=O)c1cccc2cccnc12	-4	-10	.	112*	.	.	0
